Where “and” joins values, the source holds several entries; their conditions need not be identical. Equal values may be shown once. Results filed as inconclusive are left out. Calls come from the whole dose curve; as a rule, active = well fitted activation curve with a large enough effect in the signal ratio, with a control signal flat (not every such curve was filed as active); inconclusive = small, poorly fitted or top-dose-only effect, or effect the other way, or a change in a side signal; inactive = flat fitted curve, though single readings scatter; the % refers to the signal ratio.
assay: qHTS Assay for Identification of Small Molecule Agonists for Hypoxia Response Element Signaling Pathway (AID 914); details: ME-180 (cervical carcinoma) HRE-bla reporter, beta-lactamase ratio, CoCl2, 17 h; hits give high values; note: % of control where 0% means no effect
Summary of the method: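 A beta-lactamase reporter under hypoxia response element control in ME-180 cells served as the system. Compound titrations plus EC50 CoCl2 ran 17 h at 37 degrees Celsius; AC50 values were fitted from %Activity.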

activation, inactive:
C=CC[C@@H]1C=C[C@@H](O/N=C\C[C@@H]2C=C[C@H](OC(C)=O)[C@H](COC(C)=O)O2)[C@@H](CO)O1 4.01%
C/C(CCC(=O)OC[C@@H]1O[C@H](C#Cc2ccccc2)C=C[C@@H]1Oc1ccc(C)cc1)=N/OC[C@@H](C)[C@H](OCc1ccccc1)C(C)C 14.9%
C/C(CCN1CCc2nc(-c3ccccc3)c(-c3ccccc3)cc2C1)=N\O[C@@H](C)c1cn([C@H](CO)Cc2ccccc2)nn1 -1.74% and -5.69%
CO[C@H]1COC(=O)C/C=C\[C@H](C)COC(=O)[C@@H](OCc2ccccc2)/C=C\[C@@H]1C -11.2%
CO[C@H]1COC(=O)C/C=C\[C@@H](C)COC(=O)[C@@H](OCc2ccccc2)/C=C\[C@@H]1C -3.25%
COc1ccc(COC(=O)N/N=C2/C[C@@H](O)[C@@H](O)[C@@H]3[C@@H]4C(=O)N(c5cccc(Oc6ccccc6)c5)C(=O)[C@H]4CC[C@@H]23)cc1 -7.26%
CC(C)=CCC/C(C)=C/CO/N=C1/[C@H]2O[C@@H]2[C@@H](O)[C@H]2[C@H]1CCn1c(=O)n(Cc3cc4c(cc3Cl)OCO4)c(=O)n12 3.23%
C/C(CCN1CCc2nc(-c3ccccc3)c(-c3ccccc3)cc2C1)=N\O[C@@H](C)c1cc(-c2c(C)cc(C)cc2C)no1 20.9%
CC(C)C(=O)N[C@@H]1CCCN1C(=O)/C=C\c1ccccc1 12.7%
C/C(CCN1CCCCc2nc(C)c(C)cc21)=N\OC[C@@H](C)[C@H](OCc1ccccc1)C(C)C 5.09%
C#CCCCO/N=C1/C[C@@H](O)[C@@H](O)[C@@H]2[C@@H]3C(=O)N(C4CCCCC4)C(=O)[C@H]3CC[C@H]12 7.1%
